Results published in PubChem BioAssay (NCATS).
Results filed as inconclusive are left out. A number with no mark means an inactive call. Active and inactive are the calls of the source. Calls follow the shape of the dose curve; as a rule, active = well fitted inhibition curve with a large enough effect; inconclusive = small, poorly fitted or top-dose-only effect; inactive = no such curve, though single readings can be large or run the other way. Non-standard residues stand in square brackets, D forms with d. Residues, ends and D or L forms follow the SMILES beside them. Dip = N[C@H](C(=O)O)C(c1ccccc1)c1ccccc1

experiment: BET inhibitor-based combinations targeting novel dependencies in MECOM-rearranged (r) AML: MV-4-11 cell line (AID 2202233); conditions: MV-4-11 AML viability, CellTiter-Glo luminescence, 48 h; series mostly up to 46 µM; viability, % of control: at the top concentration; also: nearly all actives have a fitted effect of over 45% in size
How it was run: (§1)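 Activity is given as area under the curve and as Z-AUC, mean-centred within each cell line. It comes from 11-point dose curves normalized to DMSO and empty wells. CellTiter-Glo luminescence was read after 48 hr drug exposure of 500 cells/well.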
Potency is read from the fitted curve at half-maximal effect.

Compound	Potency
C/C=C/C[C@@H](C)C(=O)[C@H]1C(=O)N[C@@H](C(C)C)C(=O)N(C)CC(=O)N(C)[C@@H](CC(C)C)C(=O)N[C@@H](C(C)C)C(=O)N(C)[C@@H](CC(C)C)C(=O)N[C@@H](C)C(=O)N[C@H](C)C(=O)N(C)[C@@H](CC(C)C)C(=O)N(C)[C@@H](CC(C)C)C(=O)N(C)[C@@H](C(C)C)C(=O)N1C	8.11 µM (active)
C#C[C@]1(O)CC[C@H]2[C@@H]3CCc4cc(O)ccc4[C@H]3CC[C@@]21C	20.9 µM (active)
Cc1nc(C)c(CN2CCN(C(c3ccc(F)cc3)c3ccc(F)cc3)CC2)nc1C	18.6 µM (active)
CCC1CCCCN1C(=O)n1ncc(C(O)(c2ccccc2)c2ccccc2)n1 (stereo unspecified)	14.8 µM (active)
C[C@@]1(c2ncncc2F)NC(=O)c2cc(-c3cn[nH]c3)ccc21	14.8 µM (active)
COc1ccc(CC2c3cc(OC)c(OC)cc3CC[N+]2(C)CCC(=O)OCCCCCOC(=O)CC[N+]2(C)CCc3cc(OC)c(OC)cc3C2Cc2ccc(OC)c(OC)c2)cc1OC (stereo unspecified)	18.6 µM (active)
CCN(C(=O)c1c(O)c2c(Cl)cccc2n(C)c1=O)c1ccccc1	14.8 µM (active)
CCOC(=N)c1nc2ccc3ncnc(Nc4cc(F)c(F)cc4Cl)c3c2s1	16.6 µM (active)

experiment: BET inhibitor-based combinations targeting novel dependencies in MECOM-rearranged (r) AML: HNT-34 cell line (AID 2202234); conditions: HNT-34 AML viability, CellTiter-Glo luminescence, 48 h; series mostly up to 46 µM; viability (% of control): at the top concentration; also: nearly all actives have a fitted effect of over 35% in size;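 as to viability (% of control): plate controls were vehicle wells for no effect and cell-free wells for full effect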
How it was run: as §1

Compound	viability (% of control) [%]	Potency
CC[C@H](C)[C@@H]([C@@H](CC(=O)N1CCC[C@H]1[C@H](OC)[C@@H](C)C(=O)N[C@@H](Cc1ccccc1)c1nccs1)OC)N(C)C(=O)[C@@H](NC(=O)[C@H](C(C)C)N(C)C)C(C)C	29.7	–
CCN(CC)C(=O)Cc1csc(NS(=O)(=O)c2cccc(Cl)c2C)n1	95.6	–
CN1C(=O)N(c2cc(Cl)cc(Cl)c2)C(=O)[C@]12CN(Cc1cc(C(=O)O)cs1)C[C@H]2c1ccc(C#N)cc1	79.5	–
Cn1cc(-c2cc(Oc3cc(F)c(NC(=O)C4(C(=O)Nc5ccccc5)CC4)cc3F)ccn2)cn1	–	5.25 µM (active)
Cc1nc(NC(=O)N2CCC[C@H]2C(N)=O)sc1-c1csc(C(C)(C)C)n1	66.6	–
NS(=O)(=O)c1ccc(NC(=S)N2CCN(C/C=C/c3ccccc3)CC2)cc1	–	18.6 µM (active)
CCOc1cc(CC(=O)N[C@@H](CC(C)C)c2ccccc2N2CCCCC2)ccc1C(=O)O	106	–
O=C(NO)C1(CS(=O)(=O)c2ccc(Oc3ccc(Cl)cc3)cc2)CCOCC1	–	8.33 µM (active)
COc1ccc2c(c1)[C@]1(C[C@H]1c1ccc3c(/C=C/c4ccc(CN5C[C@@H](C)O[C@@H](C)C5)cc4)n[nH]c3c1)C(=O)N2	–	1.32 µM (active)
CC(=O)N1CCN(c2ccc(NC(=O)Cc3cnc(-c4ccnc(F)c4)c(C)c3)nc2)CC1	92.3	–
Cn1ncc(NC(=O)c2nc(-c3c(F)cccc3F)sc2N)c1N1CC[C@@H](N)[C@H](F)CC1	–	2.09 µM (active)
Cc1ccc(NC(=O)[C@H]2CCCN(C(=O)c3c(C)cccc3F)[C@H]2c2ccc(NC3CCCC3)cc2)cc1C(F)(F)F	–	9.34 µM (active)
CC(=O)Nc1ccc(C(=O)NC(C)(C)C)cc1	77.2	–
Cc1cc(Oc2ccc3nc(COc4ccc(CC5SC(=O)NC5=O)cc4)n(C)c3c2)cc(C)c1N (stereo unspecified)	104	–
CN(C(=O)CNC(=O)/C=C/c1cccc(Cl)c1)C1CCS(=O)(=O)CC1	91.6	–

experiment: BET inhibitor-based combinations targeting novel dependencies in MECOM-rearranged (r) AML: UCSD-AML1 cell line (AID 2202235); conditions: UCSD-AML1 AML cells viability, CellTiter-Glo, 48 h; series mostly up to 46 µM; viability (% of control): at the top concentration; also: nearly all actives have a fitted effect of over 40% in size;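 as to viability (% of control): plate controls were DMSO vehicle wells for no effect and blank wells for full effect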
How it was run: as §1

Compound	viability (% of control) [%]	Potency
C=CC(=O)N1CC(N2CCN(C(=O)CNc3cc(C4(C)CC4)c(Cl)cc3O)CC2)C1	114	–
CCN(CC)C(=O)Cc1csc(NS(=O)(=O)c2cccc(Cl)c2C)n1	107	–
CO[C@H]1C[C@@H]2CC[C@@H](C)[C@@](O)(O2)C(=O)C(=O)N2CCCC[C@@H]2C(=O)O[C@H]([C@@H](C)C[C@@H]2CC[C@H](O)[C@H](OC)C2)CC(=O)[C@H](C)C=C(C)[C@@H](O)[C@@H](OC)C(=O)[C@H](C)C[C@H](C)C=CC=CC=C1C	–	1.7 nM (active)
CN1C(=O)N(c2cc(Cl)cc(Cl)c2)C(=O)[C@]12CN(Cc1cc(C(=O)O)cs1)C[C@H]2c1ccc(C#N)cc1	104	–
Cc1noc(-c2ccc(-c3ccc(C4(C(=O)O)CC4)cc3)cc2)c1NC(=O)O[C@H](C)c1ccccc1	89.2	–
CCCCCCCCCCCCCC(=O)N[C@H](CO)[C@H](O)c1ccc([N+](=O)[O-])cc1	90.9	–
CC(C)c1onc(-c2c(Cl)cccc2Cl)c1COc1ccc(/C=C/c2cccc(C(=O)O)c2)c(Cl)c1	108	–
CCOc1cc(CC(=O)N[C@@H](CC(C)C)c2ccccc2N2CCCCC2)ccc1C(=O)O	84.5	–
CN(C)CCNC(=O)COc1c2cccc1Cc1cccc(c1OCC(=O)NCCN(C)C)Cc1cccc(c1OCC(=O)NCCN(C)C)Cc1cccc(c1OCC(=O)NCCN(C)C)C2	–	428 nM (active)
COc1c(Nc2ncc(Cl)c(N[C@H]3[C@H](C(N)=O)[C@@H]4C=C[C@@H]3C4)n2)ccc2c1CCC(N1CCOCC1)CC2 (stereo partly specified)	111	–
COc1ccc2c(c1)[C@]1(C[C@H]1c1ccc3c(/C=C/c4ccc(CN5C[C@@H](C)O[C@@H](C)C5)cc4)n[nH]c3c1)C(=O)N2	–	18600 nM (active)
NCCCC[C@H](NC(=O)[C@@H](NC(=O)[C@H](Cc1c[nH]c2ccccc12)NC(=O)[C@H](CCCCN)NC(=O)[C@H](CCCCN)NC(=O)[C@H](Cc1c[nH]c2ccccc12)NC(=O)[C@H](Cc1c[nH]c2ccccc12)NC(=O)[C@H](CCCCN)NC(=O)[C@@H](N)CCCCN)C(c1ccccc1)c1ccccc1)C(N)=O (H-KKWWKKW[Dip]K-NH2)	35.2	–
Cn1ncc(NC(=O)c2nc(-c3c(F)cccc3F)sc2N)c1N1CC[C@@H](N)[C@H](F)CC1	–	93.4 nM (active)
CCS(=O)(=O)c1ccc2oc(-c3ccc4ccccc4c3)nc2c1	95.1	–
Cc1ccc(NC(=O)[C@H]2CCCN(C(=O)c3c(C)cccc3F)[C@H]2c2ccc(NC3CCCC3)cc2)cc1C(F)(F)F	108	–
CN(C)CCOc1ccc(/C(=C(/CCCl)c2ccccc2)c2ccccc2)cc1	106	–
CCc1cnn2c(NCc3ccc[n+]([O-])c3)cc(N3CCCC[C@H]3CCO)nc12	–	23.5 nM (active)
CC(=O)Nc1ccc(C(=O)NC(C)(C)C)cc1	91.1	–
Cc1cc(Oc2ccc3nc(COc4ccc(CC5SC(=O)NC5=O)cc4)n(C)c3c2)cc(C)c1N (stereo unspecified)	118	–
OCCOc1ccc(/C(=C(/CCCl)c2ccccc2)c2ccccc2)cc1	106	–
COc1ccc(CC2c3cc(OC)c(OC)cc3CC[N+]2(C)CCC(=O)OCCCCCOC(=O)CC[N+]2(C)CCc3cc(OC)c(OC)cc3C2Cc2ccc(OC)c(OC)c2)cc1OC (stereo unspecified)	105	–
CN(C(=O)CNC(=O)/C=C/c1cccc(Cl)c1)C1CCS(=O)(=O)CC1	99.3	–
O=C(CCNC(=O)c1ccc(OC(F)(F)F)cc1)N[C@@H]1CCCc2ccccc21	64.7	–
